# PubChem BioAssay
# “And” between values parts separate entries of the source, which are not always exact repeats. Equal entries are not always repeated. The source made the active and inactive calls.
# Tests used:
# Albumin (Bos taurus) = Albumin (Bos taurus) (UniProt P02769); assay: compounds binding labelled BSA control protein – biochemical, small-molecule microarray, Alexa647 label, 635/667 nm fluorescence, artefact control for SMM control protein annotation, profiling panel (AID 1118); conditions: BSA-A647 binding, fluorescence 635 nm, higher = more signal;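 also: score merges 667 nm emission intensity and signal-to-noise per printed compound spot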
# Albumin (Bos taurus), sequence (P02769 whole entry, looked up): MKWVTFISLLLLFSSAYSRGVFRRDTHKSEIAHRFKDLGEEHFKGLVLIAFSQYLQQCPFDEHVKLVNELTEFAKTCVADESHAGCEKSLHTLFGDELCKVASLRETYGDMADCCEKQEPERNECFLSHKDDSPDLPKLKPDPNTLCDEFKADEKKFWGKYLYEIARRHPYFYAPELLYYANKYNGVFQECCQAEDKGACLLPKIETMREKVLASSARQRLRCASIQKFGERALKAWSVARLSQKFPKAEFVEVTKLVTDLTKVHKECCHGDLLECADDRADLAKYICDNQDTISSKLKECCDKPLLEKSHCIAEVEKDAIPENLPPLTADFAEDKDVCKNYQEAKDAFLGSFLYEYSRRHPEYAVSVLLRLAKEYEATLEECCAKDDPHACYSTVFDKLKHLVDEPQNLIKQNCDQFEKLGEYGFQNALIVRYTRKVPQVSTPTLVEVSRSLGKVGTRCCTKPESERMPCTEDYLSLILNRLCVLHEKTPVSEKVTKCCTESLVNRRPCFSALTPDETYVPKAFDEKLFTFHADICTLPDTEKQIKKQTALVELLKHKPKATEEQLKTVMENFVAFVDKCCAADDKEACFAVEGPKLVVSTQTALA
# [1] = probe aXIP binding to arrayed compounds – biochemical, NeuroSMM set, 635/667 nm fluorescence, primary screen (AID 1119); conditions: small-molecule microarray, higher = more signal, called active from +8 up or from −8 down;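 also: probe is the protein aXip251-270 applied at 1 µg/mL to compound-printed slides; binding of probe to printed compounds measured as 667 nm fluorescence plus signal to noise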
# [2] = probe aNOTCH3 binding on compound microarray – biochemical, small-molecule microarray, 635/667 nm fluorescence, primary screen (AID 1120); conditions: higher = more signal;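 also: probe is a biotin-tagged antibody raised against NOTCH3 rather than NOTCH3 protein; score merges spot fluorescence near 667 nm with spot signal to noise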
# [3] = probe aNOTCH2 binding on compound microarray – biochemical, small-molecule microarray, 635/667 nm fluorescence, primary screen (AID 1121); conditions: higher = more signal;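 also: score merges feature fluorescence read at 667 nm with its signal to noise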
# [4] = biological target: Carbonic anhydrase 2 (Homo sapiens) (UniProt P00918); assay: compounds binding carbonic anhydrase 2 – biochemical, small-molecule microarray, Alexa647-labelled CAII, profiling panel (AID 1122); conditions: CAII-A647 binding fluorescence, higher = more signal
# [5] = COS7 lysate on small-molecule microarray, probe aHis, 635 nm (AID 1123); conditions: COS7 cell lysate, fluorescence, higher = more signal;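 also: z-score combines 667nm fluorescence intensity with signal-to-noise per printed compound spot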
# [6] = probe aLAP1 signal on lysate-treated microarray – cell lysate, small-molecule microarray, COS7 lysate, primary screen (AID 1124); conditions: probe aLAP1, fluorescence, higher = more signal;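 also: lysate comes from COS7 cells expressing LAP1 and is applied at 0.3 µg/mL; score merges spot fluorescence near 667 nm with signal-to-noise over triplicate slides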
# Sam68 (KHDRBS1) = assay: compounds binding KHDRBS1 protein – biochemical, small-molecule microarray, 635 nm fluorescence, primary screen (AID 1125); conditions: higher = more signal;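 also: score merges 667 nm channel intensity with signal to noise over triplicate slides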
# [7] = test system: Chordin-like protein 2 (CHRDL2); assay: compounds binding chordin-like 2 – biochemical, small-molecule microarray, 635 nm fluorescence, primary screen (AID 1126); conditions: fluorescence 635 nm, higher = more signal;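 also: printed compound slides probed with Chrdl2 protein at 4 µg/mL for 1 h at 4 C; score merges 667 nm emission intensity with signal to noise over three replicate slides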
# [8] = biological target: Concanavalin-A (Canavalia ensiformis) (UniProt P02866); assay: compounds binding concanavalin A lectin – biochemical, small-molecule microarray, Alexa647 label, 635 nm, artefact control for SMM control protein annotation, primary screen (AID 1127); conditions: ConA-A647 binding fluorescence, higher = more signal;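 also: z combines 667 nm emission intensity with signal-to-noise across three replicate slides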
# Concanavalin-A (Canavalia ensiformis), sequence (P02866 whole entry, looked up): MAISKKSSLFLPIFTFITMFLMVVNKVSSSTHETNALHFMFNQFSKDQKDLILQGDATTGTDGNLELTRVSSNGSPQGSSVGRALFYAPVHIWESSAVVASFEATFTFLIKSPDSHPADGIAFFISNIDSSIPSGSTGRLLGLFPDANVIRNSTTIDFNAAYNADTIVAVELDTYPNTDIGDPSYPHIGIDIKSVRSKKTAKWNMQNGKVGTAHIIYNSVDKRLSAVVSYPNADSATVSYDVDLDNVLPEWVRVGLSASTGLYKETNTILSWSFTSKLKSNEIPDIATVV
Compound,composite z-score (Albumin (Bos taurus)),composite Z-score [1],composite z-score [2],composite z-score [3],composite z-score [4],composite z-score [5],composite z-score [6],composite z-score (Sam68 (KHDRBS1)),composite z-score [7],composite z-score [8]
Cc1ccc(S(=O)(=O)N[C@@H]2COC(=O)CC=C[C@@H](C)[C@@H]3C=C[C@H](O)[C@@H](COC(=O)CC=C[C@H]2C)O3)cc1,-0.311 and -0.304,-0.842 (inactive) and -0.0662 (inactive),0.0426 and -0.161,-0.14 and -0.124,-0.0023 and 0.221,-0.348 and 0.043,0.0386 and 0.26,-0.132 and 0.293,0.711 and 0.396,-0.6 and 0.152
CC[C@@H]1C(Sc2ccccc2)C(C(=O)O)[C@H](c2ccc(C)cc2)N1S(=O)(=O)c1ccc(C)cc1 (stereo not given in full),0.978 and 0.899,0.242 (inactive) and 1.85 (inactive),0.411 and -0.022,0.0739 and -0.0635,0.232 and 0.755,0.893 and 2.52,0.541 and 0.418,1.33 and 1.3,-0.682 and -0.367,1.22 and 1.09
CCOC(=O)c1ccc(NC(=O)O[C@H]2[C@H](OC(=O)Nc3ccccc3)[C@@H](OC(=O)Nc3ccccc3)[C@@H](OC)O[C@@H]2CO)cc1,0.905 and 0.893,1.09 (inactive) and 0.682 (inactive),0.228 and 0.318,0.0149 and -0.0131,0.527 and 0.688,2.63 and 1.91,0.336 and 0.278,1.31,-0.193 and -0.279,1.23 and 1.17
COC(=O)C1=C(C)N(Cc2ccccc2)[C@]23O[C@](C(=O)OC)(C(=O)N2[C@@H]1c1ccccc1)[C@@H](c1ccccc1)[C@@H]3C(=O)c1ccccc1,0.711 and -0.334,-0.0461 (inactive) and 0.0162 (inactive),-0.0111 and -0.0048,-0.119 and -0.0974,0.179 and 0.178,0.49 and 0.258,0.315 and -0.144,0.661 and -0.776,0.189 and 0.843,0.675 and 0.142
CCOC(=O)[C@H](CC(C)C)NC(=O)CCC1CC(OC(=O)NCc2cccc3ccccc23)CC2(CCCC(COC(=O)NCc3ccccc3)O2)O1 (stereo not given in full),-0.294,-0.19 (inactive),-0.155,-0.152,-0.3,0.043,-0.384,-0.903,-0.139,-0.68
COC(=O)C1=C(C)N(Cc2ccccc2)[C@]23O[C@](C(=O)OC)(C(=O)N2[C@@H]1c1ccccc1)[C@H]1C(=O)N(c2ccccc2)C(=O)[C@H]13,0.692 and 0.614,-0.119 (inactive) and -0.275 (inactive),0.121 and 0.024,0.0793 and -0.0321,0.306 and 0.428,1.05 and -0.39,0.294 and 0.526,0.682 and 0.308,0.223 and 0.523,0.838 and 0.0089
CCCC[C@@H]1CN2[C@H](c3ccc(Br)cc3)[C@@H](C)CC[C@H]2C(=O)O1,-0.102 and -0.193,-0.0662 (inactive) and -0.0677 (inactive),-0.17 and -0.0888,-0.14 and -0.0316,-0.199 and -0.139,-0.263 and 0.0681,0.43 and 0.159,-0.32 and 0.277,0.204 and 0.111,0.404 and -0.854
